Results as given in the supplement of paper PMC11732987, “Enantioselective OTUD7B fragment discovery through chemoproteomics screening and high-throughput optimisation” (Communications Chemistry, 2025).
Unmarked numbers belong to inactive results.

Biological target: USP34 (UniProt Q70CQ2)
Assay: log2 ratio of Biotin-Ahx-Ub-VS probe labelling (fragment/DMSO); higher = less target engagement (more negative = stronger competition), active = hit call of the paper (q ≤ 0.05, log2 ratio ≤ -1)
Conditions: compound concentration: 200 uM; treatment time: 3 h
Outline: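 Labelled DUBs were enriched with NeutrAvidin, digested with LysC and trypsin, and run by diaPASEF LC-MS/MS. The labelling used Biotin-Ahx-Ub-VS at 0.5 µM final for 1 h on HEK293T lysate (495 µg per sample) previously treated in triplicate with fragment at 200 µM or vehicle for 3 h. Values are average log2 fragment/vehicle ratios by unpaired t-test on global-median-normalised Spectronaut quantities of proteins with ≥2 unique peptides.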

Chain of USP34 (Q70CQ2 whole entry, the tested form may be a part): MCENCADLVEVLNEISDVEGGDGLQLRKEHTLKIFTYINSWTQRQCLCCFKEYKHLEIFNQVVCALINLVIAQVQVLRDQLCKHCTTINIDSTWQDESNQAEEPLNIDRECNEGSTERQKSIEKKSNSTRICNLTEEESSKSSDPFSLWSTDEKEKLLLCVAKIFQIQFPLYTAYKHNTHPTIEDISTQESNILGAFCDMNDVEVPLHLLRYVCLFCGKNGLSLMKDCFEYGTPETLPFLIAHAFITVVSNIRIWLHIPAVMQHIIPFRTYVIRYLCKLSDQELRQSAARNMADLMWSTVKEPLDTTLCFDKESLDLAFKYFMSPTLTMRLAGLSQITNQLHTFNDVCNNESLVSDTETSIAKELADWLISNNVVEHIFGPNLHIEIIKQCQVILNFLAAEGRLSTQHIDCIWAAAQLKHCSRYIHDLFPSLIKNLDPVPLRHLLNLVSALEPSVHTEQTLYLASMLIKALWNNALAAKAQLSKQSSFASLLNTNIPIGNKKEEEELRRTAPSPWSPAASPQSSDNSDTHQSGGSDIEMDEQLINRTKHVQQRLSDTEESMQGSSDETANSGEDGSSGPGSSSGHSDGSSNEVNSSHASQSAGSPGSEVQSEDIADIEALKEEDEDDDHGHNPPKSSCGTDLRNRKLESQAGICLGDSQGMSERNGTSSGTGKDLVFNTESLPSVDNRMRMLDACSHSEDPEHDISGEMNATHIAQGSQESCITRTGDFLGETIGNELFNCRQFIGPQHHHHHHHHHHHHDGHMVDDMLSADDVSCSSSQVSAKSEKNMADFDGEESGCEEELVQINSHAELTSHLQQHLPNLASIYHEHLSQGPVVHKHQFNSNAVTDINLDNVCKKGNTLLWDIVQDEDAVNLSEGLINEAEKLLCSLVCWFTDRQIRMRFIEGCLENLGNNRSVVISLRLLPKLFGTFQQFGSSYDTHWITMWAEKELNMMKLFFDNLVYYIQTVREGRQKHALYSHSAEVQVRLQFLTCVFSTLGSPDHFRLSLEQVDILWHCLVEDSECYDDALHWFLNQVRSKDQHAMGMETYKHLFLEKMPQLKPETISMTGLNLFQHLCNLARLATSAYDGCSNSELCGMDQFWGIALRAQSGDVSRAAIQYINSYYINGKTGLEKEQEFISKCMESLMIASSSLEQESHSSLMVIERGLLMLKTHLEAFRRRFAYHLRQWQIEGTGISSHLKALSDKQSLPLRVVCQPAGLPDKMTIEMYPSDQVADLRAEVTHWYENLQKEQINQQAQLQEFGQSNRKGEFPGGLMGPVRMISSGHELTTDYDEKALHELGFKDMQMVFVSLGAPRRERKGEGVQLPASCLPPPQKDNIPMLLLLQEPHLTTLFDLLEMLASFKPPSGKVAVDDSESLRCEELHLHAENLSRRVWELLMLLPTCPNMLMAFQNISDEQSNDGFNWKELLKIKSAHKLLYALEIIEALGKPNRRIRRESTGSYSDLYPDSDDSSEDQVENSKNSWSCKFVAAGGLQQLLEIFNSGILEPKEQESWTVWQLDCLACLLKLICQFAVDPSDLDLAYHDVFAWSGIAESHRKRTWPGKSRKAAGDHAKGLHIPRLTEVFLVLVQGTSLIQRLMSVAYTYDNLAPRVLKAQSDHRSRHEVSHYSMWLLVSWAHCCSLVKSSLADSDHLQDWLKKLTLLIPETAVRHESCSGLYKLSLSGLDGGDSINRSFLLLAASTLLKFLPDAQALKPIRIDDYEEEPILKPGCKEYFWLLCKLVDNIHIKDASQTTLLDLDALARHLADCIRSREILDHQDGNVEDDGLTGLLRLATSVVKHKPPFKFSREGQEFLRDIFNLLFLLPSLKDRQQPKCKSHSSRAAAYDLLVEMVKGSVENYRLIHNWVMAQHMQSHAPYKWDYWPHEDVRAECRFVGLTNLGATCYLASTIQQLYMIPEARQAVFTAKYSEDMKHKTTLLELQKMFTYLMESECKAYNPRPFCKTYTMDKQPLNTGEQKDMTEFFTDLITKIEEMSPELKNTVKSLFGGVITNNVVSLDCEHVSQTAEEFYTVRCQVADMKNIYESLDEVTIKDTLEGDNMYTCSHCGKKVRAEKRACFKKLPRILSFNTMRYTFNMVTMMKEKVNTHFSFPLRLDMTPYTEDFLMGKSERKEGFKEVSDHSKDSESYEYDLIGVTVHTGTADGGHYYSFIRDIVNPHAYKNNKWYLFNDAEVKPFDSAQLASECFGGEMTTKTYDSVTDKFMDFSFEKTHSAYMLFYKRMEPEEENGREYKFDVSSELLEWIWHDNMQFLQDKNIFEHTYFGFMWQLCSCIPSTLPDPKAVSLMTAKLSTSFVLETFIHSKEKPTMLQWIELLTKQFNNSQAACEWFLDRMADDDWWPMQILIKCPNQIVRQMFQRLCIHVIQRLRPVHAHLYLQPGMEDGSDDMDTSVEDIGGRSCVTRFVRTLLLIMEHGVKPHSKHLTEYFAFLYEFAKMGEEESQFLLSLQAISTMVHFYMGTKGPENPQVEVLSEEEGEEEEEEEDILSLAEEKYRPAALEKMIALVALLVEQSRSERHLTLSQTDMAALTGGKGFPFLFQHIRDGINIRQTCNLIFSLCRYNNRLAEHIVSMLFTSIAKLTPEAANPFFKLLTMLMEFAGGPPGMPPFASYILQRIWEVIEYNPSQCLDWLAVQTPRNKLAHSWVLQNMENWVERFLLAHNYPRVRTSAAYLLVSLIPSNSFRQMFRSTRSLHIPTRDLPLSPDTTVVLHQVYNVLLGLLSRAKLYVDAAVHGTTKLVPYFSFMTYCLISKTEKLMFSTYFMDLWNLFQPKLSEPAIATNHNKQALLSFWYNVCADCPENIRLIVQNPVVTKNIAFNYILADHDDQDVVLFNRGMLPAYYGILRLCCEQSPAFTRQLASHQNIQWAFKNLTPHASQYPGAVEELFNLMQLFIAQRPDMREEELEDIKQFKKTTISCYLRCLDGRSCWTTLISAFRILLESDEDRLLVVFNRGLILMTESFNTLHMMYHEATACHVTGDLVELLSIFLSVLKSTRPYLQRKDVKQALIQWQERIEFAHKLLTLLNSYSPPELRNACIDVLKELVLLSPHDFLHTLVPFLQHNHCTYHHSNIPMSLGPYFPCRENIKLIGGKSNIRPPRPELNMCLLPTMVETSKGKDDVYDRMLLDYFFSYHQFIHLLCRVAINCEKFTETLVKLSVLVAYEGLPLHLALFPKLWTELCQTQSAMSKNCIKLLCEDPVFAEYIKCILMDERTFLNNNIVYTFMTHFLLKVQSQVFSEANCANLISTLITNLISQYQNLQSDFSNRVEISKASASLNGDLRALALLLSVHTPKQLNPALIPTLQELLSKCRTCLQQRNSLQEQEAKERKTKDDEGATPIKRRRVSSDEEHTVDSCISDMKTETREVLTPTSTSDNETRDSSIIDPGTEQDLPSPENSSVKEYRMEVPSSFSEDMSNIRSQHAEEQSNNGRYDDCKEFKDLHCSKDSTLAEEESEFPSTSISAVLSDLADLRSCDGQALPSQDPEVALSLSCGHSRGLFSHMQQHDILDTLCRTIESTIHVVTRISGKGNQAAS

Structure (SMILES)	log2 ratio of Biotin-Ahx-Ub-VS probe labelling
O=C(CCl)Nc1ccc(F)cc1Cl	-0.452
O=C(CCl)Nc1cccc2ncccc12	-0.104
O=C(CCl)NC(Cn1ccccc1=O)c1ccccc1 (stereo not given)	-0.106
Cc1n[nH]c(=O)c2c(NC(=O)CCl)oc(C)c12	-0.107
Cc1ccc(-c2nnc(C)[nH]2)c(NC(=O)CCl)c1	0.0375
Cc1ccc(C)c(Oc2ccc(CNC(=O)CCl)cn2)c1.Cl	-0.224
Cc1nc(CN2CCCN(C(=O)CCl)CC2)no1.Cl	0.0178
N#Cc1ccc(CNC(=O)CCl)cc1	-0.0142
CC(C)n1nccc1NC(=O)CCl	-0.109
CC(NC(=O)CCl)c1ccc2[nH]ncc2c1 (stereo not given)	-0.271
Cl.O=C(CN1CCN(C(=O)CCl)CC1)Nc1ccc(F)cc1	0.1
CC(NC(=O)CCl)c1cnn(C2CC2)c1 (stereo not given)	-0.133
NC(=O)C(Cc1ccccc1)NC(=O)CCl (stereo not given)	-0.217
O=C(CCl)NC1CCN(C(=O)C2CCCCC2)CC1	0.0203
Cc1cc(Cl)ccc1NC(=O)CCl	-0.254
COc1ccc(Cl)cc1NC(=O)CCl	-0.301
O=C(CCl)Nc1nnc(CC(F)(F)F)o1	0.146
O=C(CCl)N(C1=CCCCC1)C1CC1	-0.0141
Cc1ccc(CN(CCO)C(=O)CCl)cc1	0.0432
CC(NC(=O)CCl)c1cccc2ccccc12 (stereo not given)	-0.0995
